# FPRL1 binder: human FPRL1 ligands by binding competition, primary screen, cell-based, FPR counter-screen, flow cytometry; N-formyl peptide receptor 2 (Homo sapiens), P25090; FPRL1-expressing cells, fluorescent ligand binding inhibition; inhibition, % (no concentration beside the values); 24,000 tested, 0.3% active;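 note: 0% = buffer alone and 100% = receptor blocker peptide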
# FPR binder: human FPR ligands by binding competition, primary screen, cell-based, FPRL1 counter-screen, flow cytometry; fMet-Leu-Phe receptor (Homo sapiens), P21462; FPR-expressing cells, fluorescent ligand binding; inhibition, % (test concentration not listed); 24,000 tested, 0.74% active; AID 440, 2006;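 note: 0% = buffer wells and 100% = receptor blocker peptide wells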
# Target sequence (P21462 whole entry, looked up): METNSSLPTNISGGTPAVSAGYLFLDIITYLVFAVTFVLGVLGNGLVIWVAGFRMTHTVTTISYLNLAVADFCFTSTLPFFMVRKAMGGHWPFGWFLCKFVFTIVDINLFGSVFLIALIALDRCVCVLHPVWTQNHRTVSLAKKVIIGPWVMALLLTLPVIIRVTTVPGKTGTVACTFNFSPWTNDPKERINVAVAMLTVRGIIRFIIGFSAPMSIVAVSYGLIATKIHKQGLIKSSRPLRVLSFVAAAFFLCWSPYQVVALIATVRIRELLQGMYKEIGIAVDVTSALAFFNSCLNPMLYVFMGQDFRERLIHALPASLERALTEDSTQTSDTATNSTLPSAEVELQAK
# Active calls of the source: *; . = no result shown. An excerpt weighted towards active compounds, which were near 1% of everything screened. Cut-off read from the data, not from the text of the source: active = inhibition above about 30%; inconclusive = no clear call, values can overlap the other calls; inactive = below that.
SMILES,FPRL1 binder,FPR binder
O=C(Nc1nnc(-c2ccccc2Cl)o1)c1ccc(S(=O)(=O)N2CCCCCC2)cc1,-5,31*
COc1ccc(-c2nc(-c3ccc(NC(=O)c4ccc(Br)o4)cc3)no2)cc1OC,50*,43*
COc1cccc(-c2nc(-c3ccc(NC(=O)Cc4ccccc4OC)cc3)no2)c1,-6,3
CCOC(=O)CC(=O)CSc1[nH]c(=O)cc(C)c1C#N,2,-3
CCC(=O)Nc1cc2nn(-c3ccccc3)nc2cc1Cl,0,-1
Cc1ccccc1NC(=O)CN(C)S(=O)(=O)c1cccc2cccnc12,6,1
CCOc1ccc(/C(O)=C2/C(=O)C(=O)N(CC3CCCO3)C2c2ccc(C)o2)cc1 (centres undefined),-6,26
Cc1ccc(-c2cc3nc4c(c(=O)n3[nH]2)CCCC4)cc1,4,2
COc1ccc(CC(NC(C)=O)C(=O)NC2CCN(c3nc(C)cc(C)c3C#N)CC2)c(OC)c1 (centres undefined),12,-5
CCOc1ccc(CCNC(=O)CCN2C(=O)COc3ccccc32)cc1OCC,0,1
CCOC(=O)N1CCC(NC(=O)c2cc(C(=O)Nc3ccc(OC)c(OC)c3)ccc2CO)CC1,34*,15
COC(=O)C1(S(=O)(=O)c2cccc3nsnc23)CC1,84*,33*
O=C(O)CC1NC(=O)N(c2ccccc2)C1=O (centres undefined),7,4
COc1ccc(-c2c(C)oc3c(CN4CCN(CCO)CC4)c(O)ccc3c2=O)cc1OC,28,31*
CCOc1ccc(CNC(=O)C(CC)n2nc(C)n3c(cc4occc43)c2=O)cc1OC (centres undefined),3,6
COc1cc(-n2nc(C)c3c2OC(N)=C(C#N)C3c2ccccc2)c(Cl)c(Br)c1O (centres undefined),-2,36*
Nc1ccc(Nc2ccccc2N)cc1,47*,3
COc1ccc(Cl)cc1-n1c(=S)sc2c(=O)[nH]c(SCC(=O)NCC3CCCO3)nc21 (centres undefined),-3,44*
CCOc1ccc(-n2c(=S)sc3c(=O)[nH]c(SCC(=O)NCc4ccco4)nc32)cc1,-4,1
CCOc1ccccc1C(=O)N1CCN=C1SCc1cccnc1,0,6
CCSc1nnc(NC(=O)CSc2nnc(Cc3cccn3C)n2CCc2ccccc2)s1,-2,34*
COc1ccccc1N1CCN(c2nc(-c3ccccc3)cc(C(F)(F)F)n2)CC1,.,-6
Cc1ccc2c(c1)N(CC(=O)NC1CCCCC1C)C(=O)CO2 (centres undefined),-1,-1
COc1ccccc1Cc1nc(-c2ccc(Br)o2)no1,0,2
CCN(C(=O)Cc1c(C(=O)O)[nH]c2ccccc12)c1cc(OC)ccc1OC,0,32*
SMILES,FPRL1 binder,FPR binder
COc1cc(C2/C(=C(\O)c3ccc4c(c3)CC(C)O4)C(=O)C(=O)N2CCCn2ccnc2)ccc1O (centres undefined),33*,44*
O=C(NCCN1CCOCC1)NC1(C(F)(F)F)Oc2ccc(Cl)cc2O1 (centres undefined),-7,66*
COc1ccccc1-c1cc(C(=O)N2CCN(c3ccccc3OC)CC2)no1,0,1
CC(=O)C1=C(O)C(=O)N(Cc2cccnc2)C1c1ccccc1Cl (centres undefined),12,15
Cn1cccc1Cc1nnc(SCC(=O)Nc2nccs2)n1CCc1ccccc1,6,10
O=C(NCC1COCCO1)C1CCN(S(=O)(=O)c2ccccc2)CC1 (centres undefined),14,8
COc1ccc(-n2nc(C(=O)N3CCC(C#N)CC3)c3c4ccccc4n(C)c3c2=O)cc1,1,1
O=C(c1ccccc1F)N1CCN(Cc2cccc(Cl)c2)CC1,6,16
COc1ccc2[nH]c(=O)c(CN(CCO)S(=O)(=O)c3ccc4c(c3)OCCO4)cc2c1,-1,-2
CN(C)c1nc(N)nc(N(c2ccccc2)c2ccccc2)n1,10,-7
COc1ccc(NC(=O)CSc2nnc(Cn3c(=O)sc4ccccc43)n2C)c(OC)c1,6,0
Cc1c(C(C)O)nnn1-c1nonc1N (centres undefined),-3,2
CC(=O)OCCNc1cc(N2CCN(C)CC2)c2noc3c2c1C(=O)c1ccccc1-3,53*,6
COc1ccccc1C1/C(=C(\O)c2ccc3c(c2)OCCO3)C(=O)C(=O)N1CCCN(C)C (centres undefined),5,-2
O=C(C1=C(O)C(=O)N(c2ncccn2)C1c1ccc(Cl)cc1)c1ccco1 (centres undefined),18,-6
Cc1ccc(C(=O)C2=C(O)C(=O)N(Cc3ccccc3)C2c2cccnc2)o1 (centres undefined),-3,32*
Cc1ccc(/C(O)=C2/C(=O)C(=O)N(CCCn3ccnc3)C2c2ccccn2)cc1 (centres undefined),-1,-29
COC(=O)C1=C(CSCc2ccco2)NC(=O)NC1c1cc(C)ccc1C (centres undefined),2,-7
Cc1ccc(S(=O)(=O)N(C)CC(=O)NC2CC(C)(C)NC(C)(C)C2)cc1,1,-4
CCCc1cc(=O)n2[nH]c(C)c(-c3ccccc3)c2n1,29,35*

# High-throughput results (PubChem BioAssay)
